PMP22 txn prim: modulators of PMP22 gene transcription in S16 Schwann cells. AID 1508649. hit rate 2% among 43,000. Potency, µM (titrated, usually from 57.5 µM), inactives show at the highest dose activity change, negative = inhibition, hits mostly inhibitors. S16 Pmp22-F2sN Schwann cells, FLuc/NLuc coincidence luminescence, 24 h; active = clear falling dose curves in both reporters; inconclusive = both reporters move, but less clearly or upward; inactive = either reporter flat; the % is the NLuc reporter signal; note: potency is the fitted concentration of half-maximal effect; % is set by controls: 0 for no effect and ±100 for the full control effect
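Schwann cells carrying the coincidence reporter were exposed to library compounds for 24 h at 37C, then lysed and read for FLuc and, after quenching, NLuc luminescence on a CCD imager.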
SKOV3 invasion: inhibitors of ovarian cancer cell adhesion and invasion in omental model; SKOV3ip1-GFP adhesion/invasion on 3D omental model, fluorescence; Potency, µM (doses to about 45.8 µM), for the others: at the highest dose activity change, negative = inhibition, actives largely listed as inhibitors; hit rate 0.1% among 46,000; AID 1963576;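 note: potency is the fitted concentration of half-maximal effect; plate controls were DMSO wells for no effect and tomatine positive control wells for full effect; nearly all actives have a fitted effect of over 65% in size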
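Adhesion/invasion was scored as fixed GFP-labeled SKOV3ip1 cell counts (488/509 nm), normalized to DMSO and tomatine controls. Cancer cells in serum-free medium, with four compound doses (0.36-46 umol/L), sat 2 hr at RT then 16 hr at 37 C on a 48 hr fibroblast/mesothelial/ECM culture.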
S16 F2sN tox: S16 Schwann cell cytotoxicity; hit rate 0.48% among 43,000; Potency, µM (top dose mostly 57.5 µM), for the others: at the top dose activity change, negative = cytotoxicity, usual class: cytotoxic; S16 Pmp22-F2sN Schwann cells viability, CellTiter-Glo, 24 h; note: potency is the fitted concentration of half-maximal effect; % is set by controls: 0 for no effect and ±100 for the full control effect; nearly all actives have a fitted effect of over 65% in size
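CellTiter-Glo counter-screen, qHTS, 1536-well. Cells: S16(c9) Pmp22-F2sN, 500-1,000/well in DMEM + 10% FBS. Cpd 23 nL pin transfer, 24 h, 37C/5% CO2. Read: luminescence, CCD imager.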
HTT-AS act: HTT-AS promoter activation | HEK293 HTT-AS promoter firefly luciferase reporter, 24 h; response scale: percent change from vehicle, -100% = no light | Potency, µM (top dose mostly 57.5 µM), for inactives: at the top dose activity change, positive = activation, hits mostly activators | hit rate 0.24% among 48,000 | AID 1508624; note: potency is the fitted concentration of half-maximal effect; nearly all actives have a fitted effect of over 55% in size
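Firefly luciferase signal from promoter-reporter HEK293 cells was scaled between vehicle (0%) and zero RLU (-100%). Compounds were tested at final concentrations of up to 57.5 uM over 24 h at 37 degrees C. PTC124 at 50 uM final served as control inhibitor.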
pS6 MEF inh: mTORC1 pathway inhibition measured by phospho-rpS6; Tsc2-/- p53-/- MEF, phospho-rpS6 immunofluorescence/PI, 24 h; Potency, µM (doses to about 38.3 µM), inactives show top-dose activity change, negative = inhibition, actives largely listed as inhibitors; hit rate 0.78% among 44,000;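 note: potency is the fitted concentration of half-maximal effect; plate controls were DMSO for no effect and rapamycin for full effect; nearly all actives have a fitted effect of over 50% in size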
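Tsc2-/-, p53-/- MEFs (empty-vector stable line) in DMEM + 10% FBS were treated with compounds 24 h at 37 degree Celsius, fixed, and immunostained for phospho-rpS6 (Alexa-488) with propidium iodide counterstain. Laser-scanning cytometry gave % positive cells, normalized against 7.5 nM rapamycin and DMSO.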
HTT prom inh: inhibits huntingtin promoter activity; Potency, µM (top dose mostly 57.5 µM), inactives show top-dose activity change, negative = inhibition, hits mostly inhibitors; AID 1508623; HEK293 HTT promoter firefly luciferase reporter, 24 h; hit rate 0.93% among 48,000; note: potency is the fitted concentration of half-maximal effect; nearly all actives have a fitted effect of over 50% in size
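Quantitative HTS used concentration series of up to 57.5 uM final on HEK293 luciferase reporter cells, 24 h at 37 degrees C. Readout was Dual-Glo firefly luminescence.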
NLuc sat counter: inhibits NanoLuc at saturating substrate, PMP22 counter-screen; shares compounds with PMP22 txn prim; Secreted NLuc enzyme (filtered S16 cell medium), Nano-Glo luminescence; Potency, µM (titrated, usually from 57.5 µM), for inactives: at the highest dose activity change, negative = inhibition, actives largely listed as inhibitors; hit rate 4% among 690; AID 1508638; note: potency is the fitted concentration of half-maximal effect; % is set by controls: 0 for no effect and ±100 for the full control effect
NLuc Km ctr: counter-screen for PMP22 expression modulators: NanoLuc inhibition at Km; shares compounds with PMP22 txn prim; secreted NLuc enzyme, coelenterazine luminescence, Km conditions; Potency, µM (doses to about 57.5 µM), without a hit: at the top dose activity change, negative = inhibition, usual class: inhibitors; hit rate 5% among 690; AID 1508639; note: potency is the fitted concentration of half-maximal effect; % is set by controls: 0 for no effect and ±100 for the full control effect
FLuc ctr PMP22: counter-screen for PMP22 expression modulators: firefly luciferase inhibition; AID 1508640; shares compounds with PMP22 txn prim; 690 tested, under 10 active; purified P. pyralis FLuc, luminescence, 10 min; Potency, µM (doses to about 57.5 µM), for the others: top-dose activity, negative = inhibition, hits mostly inhibitors; note: % of control where 0% means no effect
Target sequence (P08659 whole entry, looked up): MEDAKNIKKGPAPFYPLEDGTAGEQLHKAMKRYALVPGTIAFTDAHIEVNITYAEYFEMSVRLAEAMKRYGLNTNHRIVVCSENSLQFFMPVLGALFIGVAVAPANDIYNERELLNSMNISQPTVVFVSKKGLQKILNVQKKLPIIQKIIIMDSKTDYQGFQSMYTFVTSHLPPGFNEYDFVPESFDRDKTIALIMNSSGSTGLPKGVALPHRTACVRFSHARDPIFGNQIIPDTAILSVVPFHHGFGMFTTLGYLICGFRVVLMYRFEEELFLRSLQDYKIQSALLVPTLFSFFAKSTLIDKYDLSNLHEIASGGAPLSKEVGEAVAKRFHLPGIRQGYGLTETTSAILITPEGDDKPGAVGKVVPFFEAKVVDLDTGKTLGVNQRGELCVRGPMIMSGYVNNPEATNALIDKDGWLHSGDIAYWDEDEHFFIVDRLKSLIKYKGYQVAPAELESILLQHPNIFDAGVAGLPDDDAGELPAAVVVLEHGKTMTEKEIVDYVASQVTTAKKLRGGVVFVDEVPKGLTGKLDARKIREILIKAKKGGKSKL
S16 viab conf: confirmation of cytotoxicity in S16 Pmp22-F2sN Schwann cells (luciferase reporters placed in the Pmp22 gene); shares compounds with PMP22 txn prim; S16 Schwann cells viability, CellTiter-Glo ATP luminescence, 24 h; Potency, µM (highest dose often 57.5 µM), for inactives: top-dose activity change, negative = viability loss, most hits filed as cytotoxic; hit rate 7% among 690; AID 1508641; note: potency is the fitted concentration of half-maximal effect; % is set by controls: 0 for no effect and ±100 for the full control effect
PMP22 txn conf: PMP22 transcription modulation, confirmatory; shares compounds with PMP22 txn prim; S16 Schwann cells Pmp22-F2sN, dual luciferase, 24 h; Potency, µM (highest dose often 57.5 µM), without a hit: at the top dose activity change, negative = inhibition, hits mostly inhibitors; hit rate 22% among 690; active = clear falling dose curves in both reporters; inconclusive = both reporters move, but less clearly or upward; inactive = either reporter flat; the % is the FLuc reporter signal; note: potency is the fitted concentration of half-maximal effect
* hit, by the source's call; i = inactive; ? = inconclusive; . = not tested or not shown. Compounds with a hit are over-represented: about 3.6% of the library has one in this group of screens. Unless noted, calls come from the whole dose curve; as a rule, active = well fitted curve in the direction sought with a large enough effect; inconclusive = small, poorly fitted or top-dose-only effect, or another doubt; inactive = no such curve, though single readings can be large; an effect the other way counts as inactive or inconclusive.

SMILES	PMP22 txn prim	SKOV3 invasion	S16 F2sN tox	HTT-AS act	pS6 MEF inh	HTT prom inh	NLuc sat counter	NLuc Km ctr	FLuc ctr PMP22	S16 viab conf	PMP22 txn conf
COc1ccccc1CNc1nc2c(S(=O)(=O)c3ccc(C)c(C)c3)nnn2c2ccc(Cl)cc12	6.3µM*	5%	2%	18%	0%	9%	-1%	-1%	-2%	22µM*	7.7µM*
COc1ccc(NC(=O)Cn2c(=O)n(-c3cccc(C)c3)c(=O)c3c2c2cc(C)ccc2n3C)cc1Cl	15µM*	0%	11%	-29%	-3%	-23%	-2%	2%	2%	0%	?
Cc1ccc(C)c(N2CCN(C(=O)c3cccc(-n4c(C)nc5cccnc54)c3)CC2)c1	?	-2%	?	-43%	-8%	?	.	.	.	.	.
O=C(O)[C@@H](c1ccc(OCc2ccc3ccccc3n2)cc1)C1CCCC1	.	-2%	.	14%	.	6%	.	.	.	.	.
COc1cccc2c1C(=O)c1c(O)c3c(c(O)c1C2=O)C[C@@](O)(C(=O)CO)C[C@H]3O[C@H]1C[C@H](N)[C@H](O)[C@H](C)O1	.	5%	.	-48%	.	?	.	.	.	.	.
Fc1ccc(NCc2ccccc2-c2nnc(-c3ccccc3Cl)o2)cc1	-7%	0%	0%	?	-9%	45%	.	.	.	.	.
Cc1[nH]c2ccccc2c1CCNCc1ccc(C=CC(=O)NO)cc1	.	17%	.	?	.	266%	.	.	.	.	.
Cc1cccc2c1CC[C@H](CN1CCC(c3c(Cl)cccc3Cl)CC1)C[C@@H]2O	.	8%	.	5%	.	2%	.	.	.	.	.
Clc1cccc(N2CCN(c3ncnc4c3nc3n4CCCCC3)CC2)c1	20µM*	i	-10%	-61%	-21%	10µM*	?	14µM*	-3%	?	?
CCOc1ccc(OCC)c(NC(=O)CN(C)S(=O)(=O)c2ccc3c(c2)CCCC(=O)N3)c1	20µM*	-7%	-4%	-35%	7%	?	-4%	-2%	0%	4%	-23%
O=c1c(-c2ccc(O)cc2)coc2cc(OC3O[C@H](CO)[C@H](O)[C@H](O)[C@H]3O)cc(O)c12 (some centres undefined)	.	-38%	.	4%	.	11%	.	.	.	.	.
Cc1ccc(C)n1-c1nnc(N2CCCC(C(=O)Nc3ccccc3Br)C2)s1 (centres undefined)	17µM*	-9%	-12%	-2%	-9%	-16%	-17%	?	0%	14%	-20%

Screening results (PubChem BioAssay)
